# Assay outcomes: PubChem BioAssay, several laboratories
# Rows were chosen to be rich in hits. Some 5.4% of all compounds tested hit in one or more screens of this group.
# AHR act = activates the human aryl hydrocarbon receptor; AID 2796; P35869; activation, % at 5 µM; AHR-responsive luciferase reporter cells, luminescence; 320,000 tested, 2.5% active; in the data active means activation above about 47%;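 further: 0% = vehicle wells and 100% = reference agonist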
# Target sequence (P35869 whole entry, looked up): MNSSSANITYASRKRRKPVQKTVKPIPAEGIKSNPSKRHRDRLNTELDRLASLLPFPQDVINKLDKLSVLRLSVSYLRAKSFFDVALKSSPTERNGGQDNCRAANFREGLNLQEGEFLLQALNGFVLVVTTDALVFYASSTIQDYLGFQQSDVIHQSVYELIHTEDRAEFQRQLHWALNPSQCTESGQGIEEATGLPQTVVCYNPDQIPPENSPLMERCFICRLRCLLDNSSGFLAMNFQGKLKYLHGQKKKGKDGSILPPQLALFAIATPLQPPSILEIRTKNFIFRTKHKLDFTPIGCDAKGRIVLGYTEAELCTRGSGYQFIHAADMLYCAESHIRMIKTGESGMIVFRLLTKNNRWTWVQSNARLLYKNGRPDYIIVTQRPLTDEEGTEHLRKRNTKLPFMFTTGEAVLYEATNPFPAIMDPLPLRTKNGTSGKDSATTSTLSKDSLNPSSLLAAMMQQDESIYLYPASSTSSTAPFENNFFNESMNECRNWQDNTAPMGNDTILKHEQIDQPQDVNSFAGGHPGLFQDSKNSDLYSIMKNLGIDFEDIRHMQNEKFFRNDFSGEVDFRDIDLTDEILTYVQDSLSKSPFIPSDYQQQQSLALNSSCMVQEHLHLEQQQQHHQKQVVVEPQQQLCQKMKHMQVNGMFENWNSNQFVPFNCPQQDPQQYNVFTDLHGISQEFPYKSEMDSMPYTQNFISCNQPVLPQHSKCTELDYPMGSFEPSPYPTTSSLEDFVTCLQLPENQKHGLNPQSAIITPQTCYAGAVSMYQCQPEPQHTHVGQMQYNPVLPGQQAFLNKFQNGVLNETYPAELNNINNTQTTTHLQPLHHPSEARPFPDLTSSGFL
# DAX1 inh = NR0B1 (DAX1) inhibition | 340,000 tested, 0.99% active | HEK293 Gal4-DAX1 luciferase reporter, luminescence | inhibition, % at 6.75 µM;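 active means inhibition above the mean over all tested compounds plus 3 SD, cut at about 4.2% in these data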;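 further: 0% = DAX1-transfected cells with DMSO and 100% = empty-vector control cells with DMSO; inhibition shows as a rise in luminescence from relieved DAX1 repression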
# HSF1 inh = HSF1 inhibition. NIH3T3-HGL HSE-luciferase, MG132-induced, luminescence 8 h; hits give low values. activity change, negative = inhibition, % at 7.5 µM (by protocol). 300,000 tested, 0.77% active. AID 2098;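 active means more than half of replicate wells show activity change below -50%, luminescence cut by over half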;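 further: luciferase reports HSF-1 transcriptional activity via heat shock element; 0% = median of DMSO wells and -100% = zero luminescence signal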
# FXN GAA850 act = increases GAA850 frataxin promoter reporter activity; HEK293 lucGAA850 FXN promoter luciferase reporter, 24 h; percent of 10 µM SAHA response; activation, % at 6 µM; 360,000 tested, 0.56% active; AID 540364;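 active means activation above the average of all compounds screened plus 3 SD, cutoff fixed separately per campaign, cut at about 7.5% in these data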;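 further: 0% = DMSO wells and 100% = 10 µM SAHA wells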
# HSF1 activator = increases HSF-1 driven luciferase reporter signal. NIH3T3-HGL HSF-1 luciferase reporter, MG132, 8 h; 100% = twice DMSO control signal. activation, % at 9 µM. 300,000 tested, 1.7% active;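 active means mean replicate activation of at least 50% with a set share of replicates each reaching 50%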;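 further: 0% = median of the neutral control wells and 100% = twice that signal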
# Active calls of the source: *; · = no result shown.
SMILES,AHR act,DAX1 inh,HSF1 inh,FXN GAA850 act,HSF1 activator
Cc1c(NC(=O)COC(=O)c2cccn2C)c(=O)n(-c2ccccc2)n1C,5,4.4*,·,-1,·
O=C(NNC(=O)c1ccccc1-n1cccc1)c1ccc(Cl)cc1,62*,0,0,-1,-2
COc1ccccc1/C=C/C=N/NC(=O)c1cccs1,-1,7.2*,22,3,61*
COc1ccccc1CN1C(=O)c2ccccc2C1C(=O)NC1CCC(C)CC1 (stereo not given),1,0,6,-1,26
COc1cc(/C=N/Nc2nncn2/N=C/c2ccc(O)c(OC)c2)ccc1O,15,-1,11,1,29
CCCCc1c(C)nc2nc(SCc3ccc(Cl)cc3)[nH]n2c1=O,·,0,1,1,19
CC(C)[C@]1(c2ccccc2)ON(c2ccccc2C(F)(F)F)C1=O,-1,·,·,·,·
NC(=O)c1ccc(Cn2c(C(=O)c3ccc(Cl)cc3)c3ccccc3[n+]2[O-])cc1,15,0,·,3,·
O=C(NCc1ccccc1)C1CCC(=O)N(CCCN2CCCC2=O)C1 (stereo not given),1,0,-3,0,6
COc1ccc(C)cc1NC(=O)c1ccc(NS(=O)(=O)c2cccc3cccnc23)cc1,12,-1,1,7,-2
CN1CCN(c2ncnc3sc(-c4ccccc4)cc23)CC1,55*,-1,1,4,6
COC(=O)c1ccc(N=Nc2c(C)[nH]n(-c3ccccc3)c2=O)cc1,78*,-1,-6,1,-4
Cn1c(C(=O)c2ccccc2[N+](=O)[O-])nc2ccccc21,48*,1,0,1,-2
O/N=C/c1cn(-c2ccccc2)nc1-c1cccnc1,51*,-1,1,0,8
Cn1c(NC(=O)/C=C\c2ccccc2)cc(=O)n(C)c1=O,50*,4.6*,2,7,15
Cc1ccc(-c2ccc3nnc(SCC(N)=O)n3n2)cc1,5,7.0*,1,3,-12
CC(C)CCNC(=O)CSc1nc2ccsc2c(=O)n1NC(=O)c1ccccc1,-2,1,-8,-1,-9
CCCC(C)C(=O)Nc1nc(C)c(-c2csc(Nc3ccc(Cl)cc3)n2)s1 (stereo not given),79*,0,8,-1,11
COc1cc(Cl)cc(/C=C/c2ccc3cccc(O)c3n2)c1OC,40,1,-4,1,-2
CN1CCN(c2ccc(NC(=O)c3ccc(Br)o3)cc2)CC1,23,1,7,5,19
Cc1ccc(/C=C(/C#N)C(=O)NC(C)c2ccccc2)o1 (stereo not given),-5,0,-1,-1,-15
Cc1ccc(NC(=O)c2cc(S(=O)(=O)N3CCCCC3)c[nH]2)cc1Cl,·,·,·,1,·
O=C(NC1CCCCC1)N1CCN(c2ccccc2Cl)CC1,-2,1,-1,0,-8
Cc1cc(C)nc(NC(=S)Nc2ccc(Br)cc2Cl)c1,2,0,7,3,11
Cc1ccc(/C(N)=N/OC(=O)c2ccco2)cc1,-10,0,26,2,55*
SMILES,AHR act,DAX1 inh,HSF1 inh,FXN GAA850 act,HSF1 activator
COc1ccc(NC(=O)c2ccc3c(c2)N(C)CCS3)cc1,72*,1,22,2,14
c1ccc(CNc2nc3ccccc3[nH]2)cc1,10,1,20,5,27
COc1ccccc1S(=O)(=O)Cc1ccc(C(=O)NCCN2CCCCCC2)o1,47*,3,-2,2,-3
COc1ccc2c(c1)-c1c(sn(-c3ccccc3)c1=S)C(C)(C)N2,4,0,18,4,55*
CCOCCCN(C)C1CCN(C(=O)c2oc3ccccc3c2NC(=O)Cc2ccc(F)cc2)CC1,-1,2,-7,0,-5
O=C(CN(Cc1ccccc1)S(=O)(=O)c1ccccc1)N/N=C/c1ccccc1C(=O)O,0,0,-1,1,5
Cc1ccc(NS(=O)(=O)c2ccc(C(=O)N3CCN(S(=O)(=O)c4ccccc4)CC3)cc2)cc1,5,-2,3,1,8
COc1ccc(/C=C2/C(=O)C(C)(C(C)C)CCC2C)cc1 (stereo not given),0,1,-8,-1,1
O=S1(=O)CCN2N=C(C34CC5CC(CC(C5)C3)C4)SC2=N1,3,1,3,2,17
O=C(Nc1ccc(Br)cc1)c1cc2ccccn2n1,57*,2,35,2,71*
CCNC(=S)N(CCc1ccccc1C)Cc1cc2cc(OC)c(OC)cc2[nH]c1=O,57*,1,1,-3,5
COc1ccc(OC)c(S(=O)(=O)Nc2ccc3c(c2)OCCO3)c1,·,2,·,-8,·
CC1(C)CC(CC(=O)NNc2nc(-c3ccccc3)cs2)C(=O)O1 (stereo not given),7,0,3,0,10
c1ccc2[nH]c(NCc3ccc4c(c3)OCO4)nc2c1,17,1,21,4,55*
CC(/C=C1\SC(=O)N(CCCC(=O)O)C1=O)=C\c1ccccc1,-4,-5,-73*,-12,-78
CCc1nnc(NC(=O)c2nc(S(=O)(=O)Cc3cccc(C)c3)ncc2Cl)s1,1,-1,-65*,-12,-74
Cc1ccc(Cl)c2sc(NC(=O)C3=COCCO3)nc12,58*,1,9,2,20
O=C(/C=C/Nc1ccc(F)cc1)c1ccc(Br)cc1,16,2,33,6,65*
COc1ccc(NC(=O)Nc2ccon2)c(OC)c1,56*,0,-2,2,22
CCCCn1c(SCC(=O)NCc2ccco2)nc2c(sc3ccccc32)c1=O,13,0,-65*,-3,-73
CC1Cc2ccccc2N1C(=O)/C=C/c1cccc(F)c1 (stereo not given),37,3,37,5,70*
Cc1ccccc1-n1c(-c2cccnc2)n[nH]c1=S,5,1,0,-2,5
COc1ccc([N+](=O)[O-])cc1NC(=O)COC(C)=O,0,0,-3,3,-18
O=C(Nc1cccnc1)c1ccccc1-c1ccccc1,1,0,-2,-1,-2
Cc1nnc(SCC(=O)Nc2ccc([N+](=O)[O-])cc2)n1C,0,0,-1,-2,7
Oc1ccccc1-n1c(-c2ccccc2)ccc1-c1ccccc1,51*,-1,1,-2,13
CCOC(=O)CN1N=C(c2ccc(Cl)cc2)CCC1=O,3,1,-5,-1,16
Cc1ccc(OCC(=O)N2CCc3ccccc32)cc1,12,3,37,6,67*
Oc1c(/C=N/Nc2cccc3cccnc23)ccc2ccccc12,48*,1,9,3,1
O=C(N/N=C\C=C\c1ccco1)c1cc(-c2ccc3ccccc3c2)n[nH]1,30,4,29,5,57*
